FBW7 activator – human FBW7 E3 ligase activation, primary screen; Q969H0; AlphaScreen FBW7–phospho-cyclin E peptide binding, activator screen; normalized activity (activation), % at 26.1 µM; 650,000 tested, 0.13% active; in the data active means normalized activity above about 1.9%;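 further: purified mutant Fbw7 with reduced substrate affinity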
MITF primary – human MITF inhibition, primary screen. O75030. AlphaScreen MITF homodimerization, bead proximity signal. inhibition, % at 2.6 µM. 650,000 tested, 0.91% active. AID 1259374; in the data active means inhibition above about 50%;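 further: 0% = vehicle wells with protein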
GPR151 activ – human GPR151 activation | Q8TDV0 | PathHunter beta-arrestin GPR151 cells, luminescence | activation, % at 11.2 µM | 650,000 tested, 1% active | AID 1508602; in the data active means activation above about 4.9%;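 further: 0% = median of compound wells and 100% = cells with positive control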
Target sequence (Q8TDV0 whole entry, looked up): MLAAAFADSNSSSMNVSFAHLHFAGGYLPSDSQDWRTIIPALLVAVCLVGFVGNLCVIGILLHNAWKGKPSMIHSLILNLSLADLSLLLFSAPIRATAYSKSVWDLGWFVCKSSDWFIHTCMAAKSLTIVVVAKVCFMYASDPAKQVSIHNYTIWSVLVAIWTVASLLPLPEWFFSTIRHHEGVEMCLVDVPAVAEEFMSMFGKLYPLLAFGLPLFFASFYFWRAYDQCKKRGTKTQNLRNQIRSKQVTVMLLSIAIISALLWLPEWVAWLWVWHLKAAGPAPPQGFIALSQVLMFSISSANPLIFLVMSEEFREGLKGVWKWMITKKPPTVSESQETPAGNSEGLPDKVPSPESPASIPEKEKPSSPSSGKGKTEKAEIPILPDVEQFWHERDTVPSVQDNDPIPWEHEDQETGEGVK
TEAD-YAP inh – TEAD-YAP interaction inhibition | HEK-TIYL cells, TEAD-Gal4/YAP UAS-luciferase luminescence | inhibition, % at 9.12 µM | 640,000 tested, 1.4% active; in the data active means inhibition above about 32%;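 further: 0% = median of test compound wells and 100% = reference inhibitor wells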
MITF confirm – human MITF inhibition, confirmation; AlphaScreen MITF homodimerization, biotin/His-MITF beads; inhibition, % at 2.6 µM; shares compounds with MITF primary; 4,700 tested, 16% active; AID 1259372;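 active means inhibition above a cutoff derived from the DMSO control wells, cut at about 28% in these data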;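 further: 0% = MITF dimer wells with DMSO only; inhibitors lower the bead chemiluminescence by keeping MITF from dimerizing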
AS interf DR – AlphaScreen optical interference, dose response counter-screen; IC50, µM; AID 1259373; shares compounds with MITF primary; AlphaScreen optical interference counterscreen, cell-free; 480 tested, 6% active; call rule not given here
AS interf ctr – optically interferes with AlphaScreen signal; inhibition, % at 2.6 µM; LysRS AlphaScreen counterscreen, signal interference, triplicate; shares compounds with MITF primary; 4,700 tested, 7.6% active;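 active means inhibition above a cutoff derived from the DMSO control wells, cut at about 30% in these data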
Active calls of the source: *; / = no result given. In the library only some 3.5% were active in any assay of this set; here they are far more common.

SMILES | FBW7 activator | MITF primary | GPR151 activ | TEAD-YAP inh | MITF confirm | AS interf DR | AS interf ctr
COc1ccc(C(=O)CSc2nnc3[nH]c(=O)cc(C)n23)cc1 | 0.2 | -11.1 | -2.2 | -4.0 | / | / | /
O=c1[nH]c(N2CCCC2)nc2c1CN(Cc1ccccc1F)CC2 | 0.1 | 14.1 | -0.6 | -8.8 | / | / | /
COc1cc(CN(C)CCc2ccccn2)cc(OC)c1OC | 0.1 | 73.9* | -0.3 | 3.0 | 11.8 | / | 19.0
CCc1ccc(CN2CCN(C(=O)CC(C)C)CC2)cc1 | 0.3 | 58.4* | 0.5 | 4.6 | 0.8 | / | 9.4
NC(=O)Cc1cn(-c2ccc(NCCCN3CCCC3=O)nn2)c2ccccc12 | 0.0 | 8.0 | 4.2 | 1.1 | / | / | /
O=S(=O)(Nc1cccc2cccnc12)c1ccccc1O | -0.3 | 60.1* | 1.0 | 72.2* | 87.3* | / | 100.6*
O=C(CSc1ccccn1)N/N=C/c1c(O)ccc2ccccc12 | -0.6 | 8.8 | 0.4 | 20.8 | / | / | /
O=C(Nc1ccccc1-n1ccnc1)c1ncoc1-c1ccccc1C(F)(F)F | 0.1 | 7.5 | 0.8 | 5.6 | / | / | /
CCOc1ccc(CNC(=O)CN2C(=O)C(CC)Sc3ccccc32)cc1OC (stereo unspecified) | 0.1 | 50.8* | 0.4 | 8.6 | 17.5 | / | 7.5
CCC(CC)CN1C[C@@H](n2cnnn2)C[C@H]1C(=O)NCc1cccs1 | 0.1 | 15.2 | 0.3 | 3.1 | / | / | /
CC(C)(C)c1ccc(C2C(C#N)=C(N)Oc3c2oc(CO)cc3=O)cc1 (stereo unspecified) | -0.1 | 0.0 | -0.3 | -8.1 | / | / | /
CCC(C)NC(=O)C1c2ccccc2C(=O)N(CCOC)C1c1cccs1 (stereo unspecified) | 0.0 | -6.5 | 4.0 | -16.2 | / | / | /
CC(=O)Oc1cc(-c2coc3cc(OC(C)=O)c(OC(C)=O)c(OC(C)=O)c3c2=O)cc(OC(C)=O)c1OC(C)=O | -0.2 | 73.2* | -1.9 | 8.4 | 3.0 | / | -5.8
Fc1ccc(CN2CCN(Cc3ccco3)CC2)cc1 | 0.2 | 70.1* | -0.5 | 4.4 | -9.6 | / | -2.1
Cc1cc(OCCN2CCN(Cc3ccccc3)CC2)ccc1[N+](=O)[O-] | 0.1 | 81.8* | -0.7 | -2.1 | 0.0 | / | -2.0
c1cc2c(cc1CN1CCN(C3CCCCCC3)CC1)OCO2 | 0.5 | 65.3* | 0.0 | 1.0 | -2.1 | / | 4.1
COc1ccc(CN(C)CCc2ccccn2)cc1OCc1ccccc1 | 0.1 | 62.4* | 1.8 | -13.8 | 4.3 | / | 22.5
COc1cccc(CN2CCN(C(=O)Nc3cccc(Cl)c3)CC2)c1 | 0.0 | 51.0* | -1.0 | -5.8 | 3.2 | / | 10.5
CC1CCCCC1Nc1ncnc2sccc12 (stereo unspecified) | -0.1 | 64.3* | 3.1 | 7.4 | 2.0 | / | 1.6
CC(=O)Nc1ncc(Cc2cc(Cl)ccc2Cl)s1 | 0.0 | 2.7 | 2.1 | 19.4 | / | / | /
COc1ccccc1CNCc1cc(Br)ccc1OC | -0.3 | 69.7* | -1.0 | -2.3 | -10.6 | / | -4.7
CCCCn1c(SCc2ccc([N+](=O)[O-])cc2)nc2ccsc2c1=O | -0.1 | 85.9* | 2.2 | 4.5 | -2.4 | / | 0.7
Cc1ccc(Cl)cc1NC(=O)CCCOc1ccccc1 | 0.3 | 11.2 | -0.7 | -0.6 | / | / | /
CC/C(C)=N\NC(=O)c1cc(-c2ccccc2)nc2ccccc12 | -0.1 | -9.7 | 2.1 | -13.0 | / | / | /
CCOC(=O)C1CCN(Cc2ccc(O)c3ncccc23)CC1 | -1.9 | 71.8* | 0.0 | 55.3* | 113.5* | / | 100.3*
COc1ccc(OCCN2CCN(S(=O)(=O)c3ccc4c(c3)OCCO4)CC2)cc1 | -0.4 | 85.4* | -0.8 | -5.5 | 6.5 | / | 16.5
COc1ccc(C(=O)Nc2nc(-c3cc(F)ccc3OC)cs2)cc1 | 0.0 | 4.9 | 0.2 | -24.5 | / | / | /
CN(C)NC1=CC(=[N+]2CCCC2)CC(C)(C)C1 | 0.2 | -9.6 | 1.9 | 3.4 | / | / | /
COc1cc(CN2CCN(C(=O)c3ccncc3)CC2)cc(OC)c1OC | 0.0 | 72.0* | 0.5 | -0.5 | 3.4 | / | -6.2
CCCOC(=O)C1=C(C)NC2=C(C(=O)CCC2)C1c1cc(Br)c(O)c(OCC)c1 (stereo unspecified) | 0.2 | 13.4 | -0.5 | -2.7 | / | / | /

Screening results from PubChem BioAssay.
